# Source: PubChem BioAssay (NCI)
# The panel holds about 83,000 compounds, 20% with a hit somewhere; the sample as a whole holds those more often.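 How to read the values: 0–100, growth inhibition (40 = 60% inhibited); 0, no net growth; -100 to 0, cell death (-40 = 40% of starting cells died; -100 = all dead).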 Activity calls are given as the source filed them. Rule for the calls: active = growth percent below 10; inactive = the rest.
# Tested on: HL-60(TB) leukemia
# Test: NCI-60 one-dose screen, 48 h (100 = growth as untreated, 0 = no growth, -100 = all killed)
# Settings: 10 µM unless noted
row,Structure (SMILES),growth
1,CCOC(=O)c1sc(N/N=C(\C)c2ccc3c(c2)Nc2ccccc2S3)nc1C,22.1% (inactive)
2,CC(=O)c1cccc(NC(=O)CCC(=O)NS(=O)(=O)c2ccc(C)cc2)c1,107% (inactive)
3,COc1ccc2c(c1)C(=O)N(C)C2C1c2c(cc3c(c2OC)OCO3)CCN1C (configuration not stated),-6.5% (active)
4,COc1ccc2[nH]c(=O)c(CSc3ccc(Nc4nccc(-c5ccc(Cl)cc5)n4)cc3)cc2c1,86.1% (inactive)
5,O=C1Nc2ccc(Cl)cc2/C1=C/c1cccc(OCc2ccccn2)c1,-25% (active)
6,CN(C)CCCNC(=O)c1cc(NC(=O)c2cc(NC(=O)c3ccc(C#Cc4ccccc4)cc3)cn2C)cn1C,-69.6% (active)
7,Cn1cc(-c2cc(N)n3nc(-c4c[nH]c5ccccc45)cc3n2)c2cccnc21,-70.9% (active)
8,O=C(Nc1ccc(OCc2ccc(F)cc2)cc1)Nc1ccc(Cl)c(C(F)(F)F)c1,-3.24% (active)
9,COc1ccc2c(c1)c(-c1cc3nc(-c4cn(C)c5ncc(Br)cc45)cc(N)n3n1)cn2C,-59.7% (active)
10,CCN(CC)c1ccnc(CNCCSC(c2ccccc2)(c2ccccc2)c2ccc(C)cc2)c1,-52.3% (active)
11,COc1cc2cc(C(=O)N3C[C@@H](CCl)c4c3cc(OC(=O)N(CCC(=O)N3CCN(C)CC3)C3CCCCC3)c3ccccc43)[nH]c2c(OC)c1OC,-55.9% (active)
12,CCOC(=O)C(N=Nc1ccc(S(=O)(=O)N=C(N)N)cc1)C(C)=O (configuration not stated),96.4% (inactive)
13,COc1cc(NC(=O)c2cccc(C3CCc4c(cc(OC)c(OC)c4OC)O3)c2)cc(OC)c1OC (configuration not stated),4.25% (active)
14,CC1CC(c2ccc(N(C)C)cc2)=NN1c1nc(O)c(C2=c3cc(Br)ccc3=NC2=O)s1 (configuration not stated),68.7% (inactive)
15,Clc1cccc(N/N=C/c2c[nH]c3ccccc23)n1,13.8% (inactive)
16,O=S(=O)(Nc1cccc(-n2cnc3cc(-c4ccc(O)cc4)ccc32)c1)C1CC1,-19.9% (active)
17,COc1cc(C2CC(c3ccccc3)=Nc3c(N)nc(N)nc3N2)ccc1Oc1nc(NCCO)nc(N2CCOCC2)n1 (configuration not stated),93.5% (inactive)
18,Cc1ncsc1-c1ccc(CNC(=O)[C@@H]2C[C@@H](O)CN2C(=O)[C@@H](NC(=O)C2(F)CC2)C(C)(C)C)c(OCCOCCOCCOCCOc2nc(Nc3cc(S(C)(=O)=O)ccc3N[C@@H](c3cccc4c3OC(F)(F)O4)c3ncccc3Cl)nc(N3CCNCC3)n2)c1,72% (inactive)
19,Cc1ccc(-c2cc(-c3cc4ccccc4nc3Cl)[nH]c(=O)n2)cc1,-32.7% (active)
20,CC1(c2ccccc2)NC(=O)N(CC(=O)Nc2ccc(C(=O)/C=C/c3ccccc3)cc2)C1=O (configuration not stated),10.1% (inactive)
21,Cc1ccc(-c2nc(Nc3ccc(S(N)(=O)=O)cc3)c3ccccc3n2)cc1,24.9% (inactive)
22,COc1ccc(Nc2ncnc3sc4c(c23)CCN(Cc2ccccc2)C4)cc1,68.2% (inactive)
23,COC(OC)C1=C(C)OC(N)=C(C#N)C12C(=O)Nc1ccccc12 (configuration not stated),67.6% (inactive)
24,CC1(C)CC[C@]2(C(=O)O)CC[C@]3(C)C(=CCC4[C@@]5(C)C[C@@H](O)[C@@H]6OC(c7ccco7)OC[C@@]6(C)C5CC[C@]43C)C2C1 (some centres not stated),13.5% (inactive)
25,COc1ccc(NC(=O)Cn2c(/C=C/c3cccc(Br)c3)nc3ccccc3c2=O)cc1,92.9% (inactive)
26,O=C(CSc1nnc(-c2c[nH]c3ccccc23)n1-c1ccccc1)Nc1ccc(C(=O)/C=C/c2ccccc2Cl)cc1,78% (inactive)
27,Nc1cc2ccccc2c(=O)n1NC(=O)c1ccc(I)cc1,77% (inactive)
